CYP2C9 activ: human CYP2C9 activators, primary screen, biochemical, luminescence | 96,000 tested, 1.4% active | activation factor at 5 µM | recombinant CYP2C9, luciferin-H conversion; stronger effect = higher value; factor 1 = untreated enzyme, 0 = blocked | AID 1024, 2008 | Cytochrome P450 2C9 (Homo sapiens), P11712;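 active means activation factor of 2 or more for CYP2C9 at a 5 µM dose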;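 further: 0 = sulfaphenazole-blocked wells and 1 = vehicle-only wells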
Target sequence (P11712 whole entry, looked up): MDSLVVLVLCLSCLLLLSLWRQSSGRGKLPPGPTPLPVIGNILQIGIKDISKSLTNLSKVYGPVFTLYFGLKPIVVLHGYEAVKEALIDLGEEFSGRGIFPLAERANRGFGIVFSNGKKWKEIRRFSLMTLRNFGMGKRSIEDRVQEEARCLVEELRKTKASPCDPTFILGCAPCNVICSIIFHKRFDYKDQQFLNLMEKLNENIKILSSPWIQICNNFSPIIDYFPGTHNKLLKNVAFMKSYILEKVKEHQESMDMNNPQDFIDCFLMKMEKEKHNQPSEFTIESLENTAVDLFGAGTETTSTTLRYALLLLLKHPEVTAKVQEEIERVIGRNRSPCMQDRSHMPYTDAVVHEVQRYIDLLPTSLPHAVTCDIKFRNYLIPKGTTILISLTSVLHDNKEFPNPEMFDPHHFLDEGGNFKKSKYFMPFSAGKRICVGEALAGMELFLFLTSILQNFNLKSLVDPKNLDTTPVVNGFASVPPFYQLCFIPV
Mac1 fbg enh: enhancers of CD11b/CD18 adhesion to fibrinogen, primary screen, K562 cells, luminescence; ATPlite luminescence; activation, % at 10 µM; Integrin beta-2 (Homo sapiens) + Integrin alpha-M (Homo sapiens), P05107+P11215; 93,000 tested, 0.07% active;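 active means 10 µM primary screen giving 50% or more activity, confirmed by 40% or more on retest at that dose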
CYP2C9 inh: blockers of cytochrome P450 2C9 activity – biochemical, luminescence, ADME assay, primary screen; inhibition, % at 5 µM; 96,000 tested, 20% active; CYP2C9 Supersomes, luciferin-H conversion; P11712;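 active means blocking of liver enzyme CYP2C9 beyond about 50% at 5 µM, limit read from the data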
CYP2C19 inhib: blockers of cytochrome P450 2C19 activity – biochemical, luminescence, ADME assay, primary screen. P33261. CYP2C19 Supersomes, luciferin-H EGE luminescence, 30 min. inhibition, % at 5 µM. 96,000 tested, 21% active. AID 778, 2007;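 active means CYP2C19 inhibition above a set limit at 5 µM in the primary screen, cut at about 50% in these data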;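 further: plate controls were negative control wells for no effect and 2.5 mM tranylcypromine positive control for full effect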
Mac1 fbg inh: inhibitors of CD11b/CD18 adhesion to fibrinogen, primary screen, K562 cells, luminescence; Integrin beta-2 (Homo sapiens) + Integrin alpha-M (Homo sapiens), P05107+P11215; ATPlite luminescence; Mn2+ added to activate the integrin; inhibition, % at 10 µM; 93,000 tested, 0.54% active; AID 1497, 2009;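 active means primary inhibition of 50% or more at 10 µM, then 40% or more on retest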
CYP2C19 activ: human CYP2C19 activators, primary screen, biochemical, luminescence. Cytochrome P450 2C19 (Homo sapiens), P33261. activation factor at 5 µM. AID 1025, 2008. 96,000 tested, under 10 active. recombinant CYP2C19, luciferin-H EGE luminescence; stronger effect = higher value; 0 = fully inhibited enzyme, 1 = untreated enzyme;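 active means activation factor of at least 2 at 5 µM in the primary screen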;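 further: 0 = wells with 2.5 mM tranylcypromine and 1 = vehicle-only wells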
* hit, by the source's call; . = not tested or not shown. The list is not random: actives were taken first. Their share in the collection is about 28%.

SMILES	CYP2C9 activ	Mac1 fbg enh	CYP2C9 inh	CYP2C19 inhib	Mac1 fbg inh	CYP2C19 activ
CCN(CC)S(=O)(=O)c1cccc2nsnc12	1.2	-0.4	-20.9	1.3	11.9	1
O=C1OCC(c2ccccc2)=C1c1ccc(S(=O)(=O)N2CCOCC2)s1	0.8	-4.3	24.1	10.1	-1.3	0.9
CCCOC(=O)CSc1nc(N)c(C#N)c(CC)c1C#N	1	-2.5	4.0	24.7	-42.5	0.8
Clc1ccc(CSc2nnc3ccccn23)c(Cl)c1	.	1.7	.	.	-0.3	.
Cn1c(SCC(=O)C(C)(C)C)nnc1-c1ccncc1	0.4	1.0	63.0*	86.7*	-9.5	0.1
COC(=O)c1cn(C(=O)c2ccco2)c2ccccc12	0.8	-1.6	17.3	-3.3	-3.4	1
CC(=O)Nc1ccc(-c2cc(NC(C)=O)n(-c3ccccc3)n2)cc1	0.8	-4.2	19.1	29.2	2.9	0.7
Cc1nc2c(Cl)cccc2[nH]1	1	-3.1	2.9	2.9	-10.6	1
O=C(CCNc1cccc(Cl)c1)c1ccco1	0.6	-1.5	36.4	84.9*	-5.2	0.2
CN(c1ccccc1C(=O)N1CCc2ccccc2C1)S(C)(=O)=O	0.2	-1.1	83.5*	93.2*	2.2	0.1
O=C(c1ccco1)N1CCN(C(c2ccccc2F)c2nnnn2CC2CCCO2)CC1 (configuration not stated)	0.3	4.1	70.7*	23.7	-12.1	0.8
O=C(NC(=S)Nc1cccc(Cl)c1N1CCCCC1)c1cccs1	0.4	.	59.3*	13.7	.	0.9
N#Cc1c(Cl)c(Cl)c2nnc(-c3ccc(Br)cc3)n2c1Cl	0.1	-1.9	93.7*	39.4	-20.5	0.6
CCOC(=O)C1CCCN(c2c(Nc3cc(C)cc(C)c3)c(=O)c2=O)C1 (configuration not stated)	0.7	2.3	31.1	40.5	-7.7	0.6
c1ccc(COc2ccc(-c3csnn3)cc2)cc1	0.5	.	45.4	68.2*	.	0.3
O=C1CCSc2ccc(Cl)cc2N1Cc1ccc(Cl)cc1	0.8	-2.4	23.7	19.5	15.1	0.8
Cc1cc(OC(=O)CNC(=O)OC(C)(C)C)c2c(C)cc(=O)oc2c1	1.9	1.1	-87.6	17.2	-0.8	0.8
CC(=O)Nc1ccc(NC(=O)CSC2=NCCS2)cc1	0.2	-4.5	81.0*	55.2*	-17.1	0.4
Clc1ccc(C2=CC(c3ccco3)n3ncnc3N2)cc1 (configuration not stated)	0.9	.	7.1	15.6	.	0.8
CCOC(=O)N1CCC(n2c(SCC(=O)NCc3ccco3)nc3ccsc3c2=O)CC1	0.4	6.9	62.9*	22.3	-41.1	0.8
Cc1ccn(C(=O)c2ccc(NC(=O)C3CCCCC3)cc2)n1	0.8	9.3	17.4	41.4	-1.4	0.6
CN(C)S(=O)(=O)c1ccc(Oc2ccccc2)cc1	0.4	3.1	58.2*	47.7	-0.7	0.5
COc1ccc(-c2nc(SC)n(C(=O)c3ccco3)n2)cc1	0.7	-0.5	33.4	0.7	-1.7	1
COCCn1c(=S)[nH]c2ccc(N(C)C)cc2c1=O	0.7	-0.6	32.4	51.6*	-0.6	0.5
O=C(/C=C/c1ccc(OC2CSC2)cc1)c1ccccc1	0.6	.	40.4	61.0*	.	0.4
SMILES	CYP2C9 activ	Mac1 fbg enh	CYP2C9 inh	CYP2C19 inhib	Mac1 fbg inh	CYP2C19 activ
O=C(O)C1C2C=CC(C2)C1C(=O)Nc1ccc(C(=O)N2CCCCC2)cc1 (configuration not stated)	0.9	-0.7	5.2	14.9	-12.7	0.9
NS(=O)(=O)c1ccc(N2N=C(c3ccccc3)CC2c2ccc(F)cc2)cc1 (configuration not stated)	0.1	-4.9	90.4*	31.3	70.6	0.7
CCCCn1nc2cc(C(=O)NCCc3cccs3)ccc2c1OCC	0.5	-3.3	52.9*	61.4*	-4.0	0.4
Cn1c(SCc2cc(=O)[nH]c3ccccc23)nnc1-c1ccc(Br)cc1	0.8	-0.6	18.1	51.4*	3.7	0.5
COC(=O)c1ccccc1NC(=S)NC(NC(=O)COc1ccccc1)C(Cl)(Cl)Cl (configuration not stated)	0.9	.	9.8	-0.1	.	1
CC1=C(C(=O)Nc2ccccc2Cl)C(c2ccc(N(C)C)cc2)NC(=O)N1 (configuration not stated)	1.1	7.2	-14.5	-2.3	9.3	1
Cc1ccc(-n2nnc3c(=O)n(CC(=O)NCc4ccco4)cnc32)cc1	2.1*	0.5	-112.7	17.0	6.3	0.8
Cc1cc(-n2c(C)cc(C(=O)CSc3nnc4sc5ccccc5n34)c2C)no1	0.8	-3.5	15.7	87.4*	1.9	0.1
Cc1cc(C)n(CC2CC(=O)N(c3ccc(Cl)c(Cl)c3)C2=O)n1 (configuration not stated)	0.2	-1.2	76.8*	98.8*	-17.3	0
COC(=O)/C=C1\S/C(=N/NC(=O)c2ccccc2)NC1=O	0.2	-2.7	80.6*	7.0	-1.8	0.9
CC1CCCN(c2nc3ccccc3nc2C(C#N)S(=O)(=O)c2cccs2)C1 (configuration not stated)	0.3	-4.1	74.7*	3.1	3.6	1
Cc1ccc(NC(=O)C2=C(O)c3ccccc3N(C)S2(=O)=O)cc1	0.3	-3.7	73.4*	-9.5	2.4	1.1
Cc1ccc(NC(=O)/C=C/c2cccs2)c([N+](=O)[O-])c1	1.1	-1.7	-7.6	-16.0	8.7	1.2
COCCOCCOCCC(=O)NC1CC2CCC1(C)C2(C)C (configuration not stated)	0.6	-0.4	35.2	25.1	3.6	0.7
CC1Cc2ccccc2N1C(=O)CCS(=O)(=O)c1cccs1 (configuration not stated)	0.8	-3.5	22.9	51.6*	-4.0	0.5
Cc1ccc(N(CC(=O)NCC2CCCO2)S(C)(=O)=O)cc1Cl (configuration not stated)	1.1	0.1	-9.3	19.1	-21.3	0.8
O=C(c1cccs1)c1ccc(-c2cccs2)s1	0.3	0.7	73.9*	48.7	36.1	0.5
Cc1ccc(C(=O)CSC2=NC(N)=C(C#N)C3(CCCCC3)C2C(N)=O)cc1 (configuration not stated)	0.7	-2.3	29.5	22.3	-4.8	0.8
CCS(=O)(=O)Nc1ccc(C(=O)CC2(O)C(=O)Nc3ccc(Br)cc32)cc1 (configuration not stated)	0.8	2.0	21.1	-1.1	-6.5	1
CS(=O)(=O)N(Cc1ccco1)CC(O)Cn1c2ccccc2c2ccccc21 (configuration not stated)	0.4	1.2	59.0*	62.9*	-12.0	0.4

Screens deposited in PubChem BioAssay by Sanford-Burnham Center for Chemical Genomics.
